Compound activity (PubChem BioAssay)
Sampled rows, rich in hits. Any-hit rate of the full collection: about 5.7%.
Nrf2 inh = Nrf2 qHTS screen for inhibitors. A549 ARE-Fluc reporter, luciferase luminescence, 18-24 h. Potency, µM (top dose mostly 46 µM), inactives show at the top dose activity change, negative = inhibition, actives largely listed as inhibitors. 360,000 tested, 2.1% active. AID 504444, 2011; further: potency means the concentration at half of the fitted maximal effect; nearly all actives have a fitted effect of over 60% in size
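Reporter: ARE-Fluc in A549. Exposure: 18-24 h, 37 °C, 5% CO2, 5% FBS OPTI-MEM. Readouts: fluorescent cytotoxicity (CellTiter-Fluor), then luminescent Nrf2 signal after BugLite.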
KB-V1 MDR tox = qHTS assay for MDR1-selective chemotherapeutics: Primary screen using the drug-selected MDR subline cells KB-V1; Potency, µM (doses to about 46.1 µM), most hits filed as cytotoxic; AID 1347076, 2019; KB-V1 MDR cells viability, CellTiter-Glo, 72 h; 400,000 tested, 3.4% active; further: potency means the concentration at half of the fitted maximal effect; nearly all actives have a fitted effect of over 60% in size
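Cytotoxicity toward P-gp-expressing KB-V1 cells was determined as loss of CellTiter-Glo luminescence after 72 h at 37 degrees C. Compounds were tested in quantitative HTS format across a concentration range, with curves fitted to normalized data.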
A549 tox = Nrf2 qHTS screen for inhibitors: counterscreen for cytotoxicity; Potency, µM (highest dose often 46 µM), for inactives: at the highest dose activity change, negative = cytotoxicity, most hits filed as inhibitors; 390,000 tested, 0.16% active; AID 504648, 2011; A549 ARE-Fluc cells, CellTiter-Fluor viability, 18-24 h; further: potency means the concentration at half of the fitted maximal effect
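A549 ARE-Fluc cells in 5% FBS OPTI-MEM, 5000 cells/well, rested 2 h then exposed to compounds in concentration-response for 18-24 h at 37 °C. Viability by CellTiter-Fluor fluorescence (Ex 405/Em 525) after 30 min; luciferase luminescence (BugLite, 15 min, RT) read afterwards.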
PI4K2A block = qHTS for small molecular inhibitors of PI4K2A | Phosphatidylinositol 4-kinase type 2-alpha (Homo sapiens), Q9BTU6 | purified PI4K2A, ADP-Glo luminescence, 1 h; active compounds read low | activity change, negative = inhibition, % at 76.9 µM | 420,000 tested, 0.13% active | AID 1346378, 2018; in the data active means activity change below about -50%; inconclusive means mostly about -30% to -49%;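 further: -100% = wells without enzyme as full effect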
Target sequence (Q9BTU6 whole entry, looked up): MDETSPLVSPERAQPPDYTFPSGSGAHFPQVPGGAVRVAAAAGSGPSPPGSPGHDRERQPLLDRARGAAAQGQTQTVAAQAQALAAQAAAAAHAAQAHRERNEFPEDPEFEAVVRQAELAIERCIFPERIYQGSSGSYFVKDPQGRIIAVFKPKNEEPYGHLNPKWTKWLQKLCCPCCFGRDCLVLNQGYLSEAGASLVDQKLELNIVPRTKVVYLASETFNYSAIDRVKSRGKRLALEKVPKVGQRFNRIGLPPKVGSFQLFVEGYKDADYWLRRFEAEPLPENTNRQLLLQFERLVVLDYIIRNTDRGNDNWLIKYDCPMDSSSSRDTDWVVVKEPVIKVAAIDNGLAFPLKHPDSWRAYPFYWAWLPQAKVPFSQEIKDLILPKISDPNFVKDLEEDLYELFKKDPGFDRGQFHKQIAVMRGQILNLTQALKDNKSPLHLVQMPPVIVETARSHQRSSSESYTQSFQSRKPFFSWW
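In this quantitative HTS, ADP production by PI4K2A was quantified luminescently after 1 h at ambient temperature; 100 microM adenosine served as plate-quality control.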
Giardia killer = Small Molecules that selectively kill Giardia lamblia: qHTS; Giardia lamblia trophozoite viability; activity change, % at 7.66 µM, hits read low; 340,000 tested, 0.15% active; in the data active means activity change below about -80%; inconclusive means between about -30% and that limit;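 further: parasites exposed to compound for two days anaerobically before the ATP read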
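Killing of trophozoites was scored by loss of ATP luminescence after a 48 hrs anaerobic exposure to compounds at 37 deg C, using 100 cells per well.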
KB-3-1 cytotox = qHTS assay for MDR1-selective chemotherapeutics: Primary screen using the parental adenocarcinoma cell KB-3-1. Potency, µM (series often up to 46.1 µM), actives largely listed as cytotoxic. KB-3-1 viability, CellTiter-Glo ATP luminescence, 72 h. 400,000 tested, 1.4% active. AID 1347075, 2019; further: potency means the concentration at half of the fitted maximal effect; nearly all actives have a fitted effect of over 60% in size
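KB-3-1 cells, DMEM (no phenol red) + 10% FBS; compound by pin transfer, 72 h, 37 °C. Readout: CellTiter-Glo luminescence after 10 min. Data normalized, curve-fitted.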
The depositor's hits bear a star; i = inactive; ? = inconclusive; · = no result shown; ! = not confirmed by another sample. Unless noted, the call rests on the fitted dose curve; in most records, active means well fitted curve in the direction sought with a large enough effect; inconclusive means small, poorly fitted or top-dose-only effect, or another doubt; inactive means no such curve, though single readings can be large; an effect the other way counts as inactive or inconclusive. Unless noted, on the % scale 0 is the no-effect control and ±100 the full control effect.

SMILES | Nrf2 inh | KB-V1 MDR tox | A549 tox | PI4K2A block | Giardia killer | KB-3-1 cytotox
Cc1ccc(N(Cc2ccccc2)C(=O)c2ccc(C)c(S(=O)(=O)N3CCOCC3)c2)cc1 | 14.6µM* | i | -18.3% | 0.5 | -22.9 | ?
CCOc1cc(CNC2CCCC2)ccc1OCc1ccccc1Cl | 11.6% | 20.6µM* | -4.3% | 8.1 | -25.8 | ?
O=C(Nc1ccc(F)cc1)OCc1cn(Cc2ccc(F)cc2F)nn1 | · | · | · | 2.8 | · | ·
COc1ccccc1/C=N/NC(=O)c1cc2c(OC)c(OC)ccc2[nH]1 | -0.8% | ? | -0.8% | -2.0 | -1.2 | ?
COc1cc(N)c2ncccc2c1Br | ? | ? | 0.9% | -52.4* | 0.6 | ?
Cc1ccc(NC(=O)c2ccc3c(=O)n4c(nc3c2)CCCCC4)cc1F | 18.4µM* | i | ? | -1.6 | 21.8 | i
Cc1c(C(=O)N(Cc2cccs2)C2CCS(=O)(=O)C2)oc2ccccc12 (configuration not stated) | ? | 6.51µM* | -8.0% | 4.9 | 6.3 | i
CCc1cc(-c2nnn(CCC3COCCO3)c2CC)ccc1-c1cn(Cc2ccccc2)nn1 (configuration not stated) | · | 1.84µM* | · | 3.4 | · | ?
COc1cccc(/C=N/NC(=O)c2cc3c(OC)c(OC)ccc3[nH]2)c1OC | 23.7% | i | 2.6% | -1.8 | -27.3 | 9.2µM*
COc1ccc(C(=O)Nc2ccccc2N2CCOCC2)cc1[N+](=O)[O-] | -14.0% | 20.6µM* | 20.5% | 2.6 | -15.8 | i
CN1C(=O)C(O)(CC(=O)c2ccc(F)cc2)c2cc(Br)ccc21 (configuration not stated) | 9.0% | i | 3.7% | 2.7 | 10.6 | 25.9µM*
CCc1cc(C(=O)NC2CCCN(Cc3ccccc3F)C2)n(C)n1 (configuration not stated) | 13µM* | ? | -8.8% | -0.8 | -7.3 | i
CSc1ccc(CN2CCN(C(=O)CC(C)C)CC2)cc1 | 25.9µM* | i | 0.4% | 1.1 | 26.8 | ?
Cc1ccc(NC2=NC3(CCCC3)N=C(N)N2)c(C)c1 | 11.7% | i | -5.7% | -14.0 | -7.2 | 4.11µM*
COc1ccc(COc2cc(-c3cccc(OC)c3)nc3ccc(NC(=O)c4ccccc4)cc23)cc1 | -9.2% | i | 2.2% | -2.2 | 0.8 | 16.4µM*
CCc1ccccc1NC(=O)CSc1ncc2c(n1)-c1ccccc1N(Cc1ccc(C)cc1)S2(=O)=O | 16.2% | i | -12.2% | 2.9 | · | i
CCCCc1c(-c2ccccc2OC)ncn1Cc1ccc(Cl)cc1 | · | 20.6µM* | · | 1.1 | · | ?
O=C(COc1ccccc1C(=O)Nc1cccc(F)c1)Nc1ccc(Br)cc1 | · | i | · | · | · | ?
Cc1cc(=O)[nH]c(N/N=C/c2ccccc2Cl)n1 | 12.2% | i | 5.6% | 3.2 | 25.4 | i
COc1ccc(COc2ccsc2C(=O)Nc2ccc(Cl)cc2)cc1 | ? | 9.2µM* | ? | 0.5 | -11.7 | i
COc1ccc2nc(SCC(=O)NC3CCCC3)c(C)cc2c1 | -15.5% | ? | -8.7% | -2.3 | -12.9 | 7.31µM*
COCCn1c(SCC(=O)Nc2cccc(S(N)(=O)=O)c2)nc2cc(Cl)ccc2c1=O | -19.9% | i | -9.6% | 4.0 | -3.4 | i
CN(C)CC(=O)N[C@H]1C[C@@H]2O[C@@H](CO)CC[C@@H]2O[C@@H]1CCc1ccc(C2=CCCCC2)cc1 | · | · | · | -0.4 | · | ·
Cc1ccc(C(=O)OCC(=O)N(Cc2ccccc2)C(C)C)cc1C | 0.2% | 20.6µM* | -0.1% | 0.4 | 8.8 | i
Cc1cccc(C)c1N=C1NN=C(c2ccccc2F)CS1 | ? | 18.4µM* | ? | -0.6 | 32.2 | ?
SMILES | Nrf2 inh | KB-V1 MDR tox | A549 tox | PI4K2A block | Giardia killer | KB-3-1 cytotox
COc1cc(-c2nnc(COC(=O)C3c4ccccc4Oc4ccccc43)o2)cc(OC)c1OC | 6.8% | i | -10.2% | 6.7 | 31.6 | i
COc1ccccc1CNC1CCC12CCC(c1ccccc1)CC2 (configuration not stated) | · | · | · | -0.3 | · | ·
CN(c1ccc(F)cc1)S(=O)(=O)N1CCCC(C(=O)NCc2ccccc2Cl)C1 (configuration not stated) | ? | i | -8.2% | -2.3 | · | 16.4µM*
Cc1ccc(N(Cc2ccc([N+](=O)[O-])cc2)C(=O)c2ccco2)cc1C | -0.7% | 10.3µM* | -1.3% | -0.6 | 1.4 | i
COc1ccc(C(=O)c2sc3nc(C)cc(-c4cccs4)c3c2N)cc1OC | 10.3µM* | ? | 3.7% | 5.2 | -4.0 | i
Cc1ccc(NC(=O)CCN2CCN(C/C=C/c3ccccc3)CC2)cc1 | 3.1% | i | ? | -19.8 | 19.2 | i
CCc1ccccc1N(C)C(=O)CCc1nc(-c2ccc(C)cc2)no1 | · | 18.4µM* | 10.5% | -4.1 | -7.1 | i
COc1cc(CNC(=O)c2ccc3nc(Cc4ccccc4)oc3c2)cc(OC)c1OC | · | i | -4.1% | -3.6 | · | 25.9µM*
c1nc(SSc2ncnc3nc[nH]c23)c2[nH]cnc2n1 | 4.7% | 2.31µM* | -17.9% | 4.5 | 1.4 | 5.17µM*
Cc1ccc(Nc2nc(N)nc(CN3CCN(Cc4ccc5c(c4)OCO5)CC3)n2)cc1C | 3.4% | ? | 0.8% | 4.3 | 42.7 | i
COc1ccc(-n2c(COc3ccccc3)nnc2SCc2nc3ccccc3[nH]2)cc1 | · | · | · | -5.3 | · | ·
CCC(=O)Nc1c(C)nn(-c2ccc(C)c(C)c2)c1C | 17.6% | i | 0.3% | 6.8 | 20.7 | i
CCc1nnn2c1Cn1c3ccccc3c(=O)n1[C@@H](C)C2 | · | · | · | -0.2 | · | ·
CCC(C)NC(=O)C1CCN(S(=O)(=O)c2ccc3[nH]c(=O)oc3c2)CC1 (configuration not stated) | · | · | · | -6.4 | · | ·
Cc1ccc(C2CC(=O)NC(SCc3ccccc3)=C2C#N)cc1 (configuration not stated) | 10.3µM* | i | 2.4% | 8.5 | -6.5 | i
CC(C)(C)c1nnc(NC(=O)C2CCN(C(=O)c3ccccc3)CC2)s1 | -29.5% | i | -1.5% | · | -25.1 | i
CCOC(=O)[C@]12CCCCC/C=C\1N(CCc1ccc(Cl)cc1)C(=O)[C@H]2CC(=O)NCCc1ccccc1OC | · | · | · | 1.4 | · | ·
c1ccc(Nc2nc(N3CCNCC3)nc(N3CCOCC3)n2)cc1 | -10.3% | ? | -10.8% | 5.4 | -5.1 | i
